“And” between values parts separate entries of the source, which are not always exact repeats. Equal entries are not always repeated. The panel holds about 83,000 compounds, 20% with a hit somewhere; the sample as a whole holds those more often.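 Growth was measured after 48 h exposure to one concentration of compound in 96-well plates. Values under 10 count as active.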 Some compounds were tested as several samples or in several runs, with calls that do not always agree. The source made the active and inactive calls.
Test system: MDA-MB-468 breast
Assay: NCI-60 one-dose screen, 48 h (100 = growth as untreated, 0 = no growth, -100 = all killed)
Settings: 10 µM unless noted

With c1cc(NCCCCN2CCOCC2)c2ccc3c(ccc4c(NCCN5CCOCC5)ccnc43)c2n1 as the compound, how does the growth read?
Its growth is 75.8% (inactive).

CCCCCCCCn1ccc2cc(NC(=O)CN=[N+]=[N-])ccc21 was tested. Which growth did it give?
The growth was 105% (inactive).

Which growth does the source give for COc1nc2c(cc1S(=O)(=O)c1ccccc1)CCc1c-2cnn1-c1ccccc1 here?
Its growth is 45.3% (inactive).

COc1cccc(-c2nc3sccn3c2-c2ccnc(NCCCNS(=O)(=O)c3ccccc3)n2)c1 was tested. Which growth did it give?
The growth was 52% (inactive).

With COc1cc(/C=C/C(=O)c2cc(-c3ccccc3)ccc2O)cc(OC)c1OC as the compound, how does the growth read?
Its growth is 58.3% (inactive).

Which growth does the source give for O=C(c1ccccc1)c1cccc(C(Br)Br)c1 here?
The growth was 92.5% (inactive).

For CCOC(=O)CCN(CC(C)C)C(=S)Nc1ccccc1, which growth is on record?
The growth was 104% (inactive).

Which growth does the source give for NN1CCOC(c2ccccc2)C1 (stereo not given) here?
Its growth is 113% (inactive).

For Clc1ccc(Cn2cc(-c3nc4ccc(Br)nc4n3Cc3ccc(Cl)cc3)c3cccnc32)cc1, which growth is on record?
Its growth is 60.7% (inactive).

With O=c1cc(Cl)[nH]c(=O)[nH]1 as the compound, how does the growth read?
The growth was 101% (inactive).

CCCCNC(=O)C(=O)NCCCC was tested. Which growth did it give?
Its growth is 102% (inactive).

Which growth does the source give for NC(N)=N/N=C/c1cccc(Cl)c1Cl here?
Its growth is 18.1% (inactive).

How did the growth turn out when O=C1c2ccccc2C(=O)c2c1ccc(C(=O)O)c2[N+](=O)[O-] was run?
The growth was 119% (inactive).

Which growth does the source give for O=C(/C(=C\c1ccc([N+](=O)[O-])cc1)S(=O)Cc1ccc(F)cc1)c1ccc(F)cc1 (stereo not given) here?
Its growth is 16.3% (inactive).

For O=C1c2ccccc2OC=C(c2ccccc2)N1CCCCNc1ccc(S(=O)(=O)Nc2ncccn2)cc1, which growth is on record?
The growth was 103% (inactive).

How did the growth turn out when COc1ccc(-c2cc(-c3ccc(Nc4nc(Nc5ccccc5)nc(Nc5ccc(Cl)cc5)n4)cc3)nc(N)n2)cc1 was run?
Its growth is 87.4% (inactive).

For COc1cc2ncnc(Oc3ccc(NC(=O)Nc4ccc(CN5CCOCC5)c(C(F)(F)F)c4)c4ccccc34)c2cc1OC, which growth is on record?
The growth was -12.3% (active).

With COc1cc2nc(-c3ccc(C)cc3)cc(OCCCNCC3CCCO3)c2cc1OC (stereo not given) as the compound, how does the growth read?
The growth was 68.8% (inactive).

With Cc1ccc(/C=N/NC(=O)CSc2nc3ccccc3c(=O)n2Cc2ccc(S(N)(=O)=O)cc2)cc1 as the compound, how does the growth read?
The growth was 81.2% (inactive).

With Cc1cc(Nc2nc(-c3ccncc3)nc3ccccc23)n[nH]1 as the compound, how does the growth read?
Its growth is 84.2% (inactive).

For COC(=O)N[C@@H](C)CNc1nccc(-c2cn(C(C)C)nc2-c2cc(Cl)cc(NS(C)(=O)=O)c2F)n1, which growth is on record?
The growth was 99.4% (inactive).

For O=C(C(=O)N1CCCCC1)c1ccc(OC2OC(CO)C(O)C(O)C2O)cc1 (stereo not given), which growth is on record?
The growth was 100% (inactive).

Which growth does the source give for ClCCOCCn1cnc2c(Cl)nc(Cl)nc21 here?
The growth was -35.7% (active).

Which growth does the source give for NS(=O)(=O)c1ccc(Nc2nc(SCC(=O)c3ccc(Cl)cc3)nc3c2CCCC3)cc1 here?
Its growth is 57.9% (inactive).

How did the growth turn out when COc1ccc(N/C=C/C2=[N+](C)c3ccccc3C2(C)C)c(OC)c1 was run?
The growth was 80.5% (inactive).

With Cc1ccc(S(=O)(=O)NC(CCC(=O)Nc2ccccc2)C(=O)Nc2ccccc2)cc1 (stereo not given) as the compound, how does the growth read?
Its growth is -20.6% (active).

With CC(=O)OC(C(=O)c1ccccc1)c1ccccc1 (stereo not given) as the compound, how does the growth read?
The growth was 109% (inactive).

How did the growth turn out when Cc1cc(C(=O)O)c(C)n1-c1cccc(C(=O)O)c1 was run?
The growth was 70.1% (inactive).

For O=C(CCn1c[n+](CC(=O)c2ccc(-c3ccccc3)cc2)c2ccccc21)Nc1cccc2cccnc12, which growth is on record?
The growth was -31.2% (active).

For O=C(CNC(=O)OCc1ccccc1)NCC(=O)Oc1ccc([N+](=O)[O-])cc1, which growth is on record?
Its growth is 106% (inactive).

How did the growth turn out when CC1Cc2c(N(C)C)ncnc2N(C)c2ccc(O)cc21 (stereo not given) was run?
The growth was 79.4% (inactive).

Which growth does the source give for O=C(c1ccccc1)C(Cl)C(Cl)c1ccccc1 (stereo not given) here?
Its growth is 17.6% (inactive).

Which growth does the source give for CC1=C(/C=C/C(C)=C/C=C/C(C)=C/C=N/NC(=S)NC(=S)N/N=C/C=C(C)/C=C/C=C(C)/C=C/C2=C(C)CCCC2(C)C)C(C)(C)CCC1 here?
The growth was 10.1% (inactive) and -26.7% (active).

With Cc1cc(C(C)(C)c2cc(C)c(O)c(CN(C)C)c2)cc(CN(C)C)c1O as the compound, how does the growth read?
The growth was 67.7% (inactive).

O=C1CC(N2C(=O)/C(=C/C(Cl)=C\c3ccc([N+](=O)[O-])cc3)SC2=S)C(=O)N1c1ccc(Cl)cc1 (stereo not given) was tested. Which growth did it give?
Its growth is -6.24% (active).

How did the growth turn out when CCCCCCNC(=O)Oc1ccc(/C(=C(\C)c2ccccc2)c2ccc(OCCN(CC)CC)cc2)cc1 was run?
The growth was 74.9% (inactive).

With CC12CCC3c4ccccc4CCC3(CO1)C2 (stereo not given) as the compound, how does the growth read?
The growth was 88.7% (inactive).

Which growth does the source give for COc1ccc(-c2nnc(SCC(=O)Nc3ccc(C(=O)/C=C/c4ccc(Cl)cc4)cc3)n2-c2ccccc2)cc1 here?
Its growth is 97.9% (inactive).

With N=C(N)c1ccc(-c2ccc(-c3ccc(Cl)c(Cl)c3)o2)cc1 as the compound, how does the growth read?
The growth was -70.3% (active).

Which growth does the source give for O=S(=O)(Nc1ccc(-n2cnc3cc(-c4ccc(O)cc4)ccc32)cc1)C1CC1 here?
Its growth is 111% (inactive).
